# What was measured:
# Test in all cases: DAPPL (digital affinity profiling via proximity ligation, sequencing); 10 mM Tris-HCl pH 7.5, 50 mM NaCl, 1 mM DTT, 4% glycerol, room temperature, 30 min; GST-TFs on glutathione beads, 16-mer random dsDNA library, 0.1% formaldehyde crosslink after washing; high values mean tight binding
# FLI1 = biological target: T1, FLI1 (Homo sapiens, UniProt Q01543 1-452); conditions: protein: recombinant; tags: N-terminal GST; dsDNA, one strand shown
# T1 sequence: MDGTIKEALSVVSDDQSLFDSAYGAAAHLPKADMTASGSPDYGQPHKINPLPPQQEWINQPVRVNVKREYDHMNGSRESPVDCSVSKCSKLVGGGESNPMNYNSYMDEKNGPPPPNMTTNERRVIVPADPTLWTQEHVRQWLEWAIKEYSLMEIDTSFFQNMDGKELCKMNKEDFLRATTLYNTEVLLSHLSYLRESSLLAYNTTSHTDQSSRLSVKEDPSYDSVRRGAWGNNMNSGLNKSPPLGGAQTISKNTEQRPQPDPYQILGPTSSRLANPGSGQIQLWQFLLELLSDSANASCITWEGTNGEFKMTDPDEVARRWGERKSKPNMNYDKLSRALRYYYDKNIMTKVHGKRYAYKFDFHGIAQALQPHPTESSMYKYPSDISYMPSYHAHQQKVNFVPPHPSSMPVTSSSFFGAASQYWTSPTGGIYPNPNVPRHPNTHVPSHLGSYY
# Method in brief: (§1)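 Binding signal is defined as a hexamer's read frequency for one factor over its frequency for the tag-only sample. To obtain reads, GST-fused human transcription factors were expressed in yeast, captured on glutathione beads, barcoded with DNA and pooled with that sample. Pools met 200 nmole of a 16-mer random double-stranded DNA library in Tris/NaCl/DTT/glycerol buffer for 30 min at room temperature before washing, 0.1% formaldehyde crosslinking, proximity ligation (BsaI/T4 ligase, 1 h, 37 °C), PCR and Illumina NextSeq500 sequencing.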
# ELK1 = biological target: T2, ELK1 (Homo sapiens, UniProt P19419 1-428); conditions: protein: recombinant; tags: N-terminal GST; dsDNA, one strand shown
# T2 sequence: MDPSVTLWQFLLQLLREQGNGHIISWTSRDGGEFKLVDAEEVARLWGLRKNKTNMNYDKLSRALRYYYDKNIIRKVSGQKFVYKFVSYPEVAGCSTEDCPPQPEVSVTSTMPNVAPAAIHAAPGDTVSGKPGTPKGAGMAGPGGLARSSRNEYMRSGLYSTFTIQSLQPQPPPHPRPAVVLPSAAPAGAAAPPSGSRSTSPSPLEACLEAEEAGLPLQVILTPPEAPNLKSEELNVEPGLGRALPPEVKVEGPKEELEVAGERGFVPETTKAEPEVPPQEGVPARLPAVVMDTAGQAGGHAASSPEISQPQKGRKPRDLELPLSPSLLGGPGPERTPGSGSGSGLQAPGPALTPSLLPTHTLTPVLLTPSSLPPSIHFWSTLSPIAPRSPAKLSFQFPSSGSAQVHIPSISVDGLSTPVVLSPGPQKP
# Method in brief: as §1
# GABPA = biological target: T3, GABPA (Homo sapiens, UniProt Q06546 1-454); conditions: protein: recombinant; tags: N-terminal GST; dsDNA, one strand shown
# T3 sequence: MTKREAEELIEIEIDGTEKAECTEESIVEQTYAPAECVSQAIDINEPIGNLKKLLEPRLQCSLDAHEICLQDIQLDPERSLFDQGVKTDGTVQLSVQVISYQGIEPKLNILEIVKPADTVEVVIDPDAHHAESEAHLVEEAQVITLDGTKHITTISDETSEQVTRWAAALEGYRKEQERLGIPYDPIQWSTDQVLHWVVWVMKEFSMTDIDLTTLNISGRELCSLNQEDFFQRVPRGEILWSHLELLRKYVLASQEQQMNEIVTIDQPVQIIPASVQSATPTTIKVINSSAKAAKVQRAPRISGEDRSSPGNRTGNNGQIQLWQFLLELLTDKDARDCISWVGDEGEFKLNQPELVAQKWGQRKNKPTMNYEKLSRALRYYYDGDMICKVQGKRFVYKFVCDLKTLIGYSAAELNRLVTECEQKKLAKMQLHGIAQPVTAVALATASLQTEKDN
# Method in brief: as §1
# ERG = biological target: T4, ERG (Homo sapiens, UniProt P11308 1-479); conditions: protein: recombinant; tags: N-terminal GST; dsDNA, one strand shown
# T4 sequence: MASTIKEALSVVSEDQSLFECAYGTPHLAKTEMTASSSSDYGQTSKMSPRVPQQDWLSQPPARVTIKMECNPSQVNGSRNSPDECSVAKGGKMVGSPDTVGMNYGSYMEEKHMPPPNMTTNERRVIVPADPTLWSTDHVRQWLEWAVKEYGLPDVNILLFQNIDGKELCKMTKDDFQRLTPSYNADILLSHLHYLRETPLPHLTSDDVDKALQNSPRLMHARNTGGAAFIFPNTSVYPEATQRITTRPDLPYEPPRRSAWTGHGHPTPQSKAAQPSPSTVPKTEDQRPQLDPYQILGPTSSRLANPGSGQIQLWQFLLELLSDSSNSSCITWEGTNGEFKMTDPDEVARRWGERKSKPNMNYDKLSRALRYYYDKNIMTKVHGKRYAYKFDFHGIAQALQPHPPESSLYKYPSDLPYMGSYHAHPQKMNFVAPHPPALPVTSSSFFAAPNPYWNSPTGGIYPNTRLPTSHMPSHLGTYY
# Method in brief: as §1
# ELF1 = ELF1 (Homo sapiens, UniProt P32519 1-619); conditions: protein: recombinant; tags: N-terminal GST; dsDNA, one strand shown
# Chain of ELF1 (P32519 whole entry): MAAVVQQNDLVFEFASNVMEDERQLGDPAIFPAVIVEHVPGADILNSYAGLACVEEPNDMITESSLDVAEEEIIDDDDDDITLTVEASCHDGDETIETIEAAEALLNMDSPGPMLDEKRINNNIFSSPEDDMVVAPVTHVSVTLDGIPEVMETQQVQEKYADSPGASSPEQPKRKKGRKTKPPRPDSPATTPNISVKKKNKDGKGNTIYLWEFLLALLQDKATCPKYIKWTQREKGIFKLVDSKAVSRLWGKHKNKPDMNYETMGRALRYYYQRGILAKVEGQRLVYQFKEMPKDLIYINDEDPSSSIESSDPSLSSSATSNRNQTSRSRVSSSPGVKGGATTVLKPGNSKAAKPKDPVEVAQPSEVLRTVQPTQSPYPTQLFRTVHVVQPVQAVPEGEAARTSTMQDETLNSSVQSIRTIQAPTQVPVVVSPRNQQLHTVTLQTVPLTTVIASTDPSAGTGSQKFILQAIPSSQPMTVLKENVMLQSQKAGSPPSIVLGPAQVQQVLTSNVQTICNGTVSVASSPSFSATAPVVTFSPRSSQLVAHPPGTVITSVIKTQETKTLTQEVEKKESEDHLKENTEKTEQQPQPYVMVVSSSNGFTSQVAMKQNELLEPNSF
# Method in brief: as §1
# EHF = biological target: T5, EHF (Homo sapiens, UniProt Q9NZC4 1-300); conditions: protein: recombinant; tags: N-terminal GST; dsDNA, one strand shown
# T5 sequence: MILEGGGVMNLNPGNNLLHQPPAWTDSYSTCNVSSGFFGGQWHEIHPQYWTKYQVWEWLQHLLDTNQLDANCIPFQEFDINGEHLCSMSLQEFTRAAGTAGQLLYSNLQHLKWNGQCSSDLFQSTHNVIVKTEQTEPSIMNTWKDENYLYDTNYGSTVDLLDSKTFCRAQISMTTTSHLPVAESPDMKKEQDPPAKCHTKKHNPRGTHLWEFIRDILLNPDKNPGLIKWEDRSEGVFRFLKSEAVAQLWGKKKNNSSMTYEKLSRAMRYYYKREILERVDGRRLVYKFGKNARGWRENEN
# Method in brief: as §1
# SPI1 = SPI1 (Homo sapiens, UniProt P17947 1-270); conditions: protein: recombinant; tags: N-terminal GST; dsDNA, one strand shown
# Method in brief: as §1
# SPIB = SPIB (Homo sapiens, UniProt Q01892 1-262); conditions: protein: recombinant; tags: N-terminal GST; dsDNA, one strand shown
# Chain of SPIB (Q01892 whole entry): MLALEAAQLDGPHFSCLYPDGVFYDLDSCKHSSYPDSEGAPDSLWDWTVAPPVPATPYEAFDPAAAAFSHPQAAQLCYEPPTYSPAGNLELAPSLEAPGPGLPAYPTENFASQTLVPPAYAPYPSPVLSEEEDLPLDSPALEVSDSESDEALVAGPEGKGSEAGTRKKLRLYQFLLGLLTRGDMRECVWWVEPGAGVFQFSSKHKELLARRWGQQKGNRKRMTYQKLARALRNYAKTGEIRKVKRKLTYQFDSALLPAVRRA
# Method in brief: as §1
# ELK3 = biological target: T6, ELK3 (Homo sapiens, UniProt P41970 1-407); conditions: protein: recombinant; tags: N-terminal GST; dsDNA, one strand shown
# T6 sequence: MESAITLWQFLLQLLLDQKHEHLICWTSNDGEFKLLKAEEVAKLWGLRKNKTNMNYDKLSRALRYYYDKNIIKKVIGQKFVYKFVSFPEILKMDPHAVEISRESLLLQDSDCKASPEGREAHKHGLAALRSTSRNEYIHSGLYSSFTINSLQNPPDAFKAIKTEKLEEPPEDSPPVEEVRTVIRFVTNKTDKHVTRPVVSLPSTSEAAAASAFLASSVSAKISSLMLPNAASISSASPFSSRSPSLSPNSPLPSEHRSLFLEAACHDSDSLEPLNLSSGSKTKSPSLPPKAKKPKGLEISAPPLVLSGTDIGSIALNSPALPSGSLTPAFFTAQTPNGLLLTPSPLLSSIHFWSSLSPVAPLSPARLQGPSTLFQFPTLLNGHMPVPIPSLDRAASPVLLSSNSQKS
# Method in brief: as §1
# FEV = biological target: T7, FEV (Homo sapiens, UniProt Q99581 1-238); conditions: protein: recombinant; tags: N-terminal GST; dsDNA, one strand shown
# T7 sequence: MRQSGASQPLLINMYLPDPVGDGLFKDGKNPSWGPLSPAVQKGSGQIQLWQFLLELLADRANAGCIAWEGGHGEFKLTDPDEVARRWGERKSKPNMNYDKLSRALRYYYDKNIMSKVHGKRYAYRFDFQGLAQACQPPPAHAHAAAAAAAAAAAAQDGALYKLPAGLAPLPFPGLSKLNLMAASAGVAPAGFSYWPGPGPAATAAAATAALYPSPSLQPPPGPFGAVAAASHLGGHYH
# Method in brief: as §1
# ETV5 = ETV5 (Homo sapiens, UniProt P41161 1-510); conditions: protein: recombinant; tags: N-terminal GST; dsDNA, one strand shown
# Chain of ETV5 (P41161 whole entry): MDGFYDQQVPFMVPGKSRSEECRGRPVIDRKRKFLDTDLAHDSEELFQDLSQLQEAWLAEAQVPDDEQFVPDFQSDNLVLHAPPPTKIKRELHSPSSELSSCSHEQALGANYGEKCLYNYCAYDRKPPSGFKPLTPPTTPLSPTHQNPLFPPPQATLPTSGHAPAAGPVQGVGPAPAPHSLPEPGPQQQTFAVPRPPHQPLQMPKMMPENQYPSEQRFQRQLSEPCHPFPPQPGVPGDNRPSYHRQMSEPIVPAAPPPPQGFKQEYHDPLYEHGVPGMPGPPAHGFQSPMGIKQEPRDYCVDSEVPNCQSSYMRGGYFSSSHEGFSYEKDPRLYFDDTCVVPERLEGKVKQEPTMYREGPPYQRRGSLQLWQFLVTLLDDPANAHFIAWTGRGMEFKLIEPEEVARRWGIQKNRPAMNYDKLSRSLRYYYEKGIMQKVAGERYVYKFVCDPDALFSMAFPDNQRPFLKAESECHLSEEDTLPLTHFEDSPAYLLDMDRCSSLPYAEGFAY
# Method in brief: as §1
# HSF1 = HSF1 (Homo sapiens, UniProt Q00613 1-529); conditions: protein: recombinant; tags: N-terminal GST; chain copies: 3; dsDNA, one strand shown
# Chain of HSF1 (Q00613 whole entry): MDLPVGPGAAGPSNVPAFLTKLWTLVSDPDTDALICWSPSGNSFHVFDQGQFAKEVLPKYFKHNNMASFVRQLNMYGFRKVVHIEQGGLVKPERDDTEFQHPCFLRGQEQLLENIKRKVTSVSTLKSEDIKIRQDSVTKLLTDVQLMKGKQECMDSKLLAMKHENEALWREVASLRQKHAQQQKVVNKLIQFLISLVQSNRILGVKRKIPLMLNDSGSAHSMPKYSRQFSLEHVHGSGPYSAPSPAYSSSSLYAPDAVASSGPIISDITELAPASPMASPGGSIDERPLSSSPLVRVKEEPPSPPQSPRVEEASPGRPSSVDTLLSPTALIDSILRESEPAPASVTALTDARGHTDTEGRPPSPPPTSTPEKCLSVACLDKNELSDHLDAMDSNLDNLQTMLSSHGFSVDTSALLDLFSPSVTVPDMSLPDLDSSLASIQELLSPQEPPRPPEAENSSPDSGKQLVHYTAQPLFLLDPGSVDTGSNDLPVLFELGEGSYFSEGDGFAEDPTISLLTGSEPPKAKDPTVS
# Method in brief: as §1
# SPIC = biological target: T8, SPIC (Homo sapiens, UniProt Q8N5J4 1-248); conditions: protein: recombinant; tags: N-terminal GST; dsDNA, one strand shown
# T8 sequence: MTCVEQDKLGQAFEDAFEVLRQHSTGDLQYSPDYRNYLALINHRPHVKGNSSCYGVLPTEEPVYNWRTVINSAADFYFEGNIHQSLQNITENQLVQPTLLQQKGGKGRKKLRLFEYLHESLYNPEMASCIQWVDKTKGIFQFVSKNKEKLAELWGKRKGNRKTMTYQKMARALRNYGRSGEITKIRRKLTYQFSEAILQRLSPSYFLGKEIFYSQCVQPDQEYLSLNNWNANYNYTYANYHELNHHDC
# Method in brief: as §1
# ELF4 = ELF4 (Homo sapiens, UniProt Q99607 1-663); conditions: protein: recombinant; tags: N-terminal GST; dsDNA, one strand shown
# Chain of ELF4 (Q99607 whole entry): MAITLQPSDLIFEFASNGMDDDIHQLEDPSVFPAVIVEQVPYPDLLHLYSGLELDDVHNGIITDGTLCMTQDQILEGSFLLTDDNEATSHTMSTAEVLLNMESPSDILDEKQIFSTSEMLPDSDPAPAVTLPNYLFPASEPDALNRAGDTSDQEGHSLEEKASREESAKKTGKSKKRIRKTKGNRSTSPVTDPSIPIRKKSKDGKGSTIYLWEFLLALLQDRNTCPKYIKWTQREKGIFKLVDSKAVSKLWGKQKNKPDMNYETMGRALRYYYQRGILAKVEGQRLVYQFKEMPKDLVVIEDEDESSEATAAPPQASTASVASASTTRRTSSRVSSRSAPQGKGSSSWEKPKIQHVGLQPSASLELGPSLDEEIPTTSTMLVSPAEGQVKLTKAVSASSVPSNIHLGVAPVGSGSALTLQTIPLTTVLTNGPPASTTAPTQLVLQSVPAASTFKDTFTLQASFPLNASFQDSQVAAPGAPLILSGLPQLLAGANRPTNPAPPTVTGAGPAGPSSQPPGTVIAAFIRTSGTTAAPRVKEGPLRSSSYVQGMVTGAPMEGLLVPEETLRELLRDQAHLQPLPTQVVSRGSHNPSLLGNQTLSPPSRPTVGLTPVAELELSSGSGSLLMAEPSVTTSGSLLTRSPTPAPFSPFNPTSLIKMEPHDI
# Method in brief: as §1
# ELK4 = biological target: T9, ELK4 (Homo sapiens, UniProt P28324-2 1-405); conditions: protein: recombinant; tags: N-terminal GST; dsDNA, one strand shown
# T9 sequence: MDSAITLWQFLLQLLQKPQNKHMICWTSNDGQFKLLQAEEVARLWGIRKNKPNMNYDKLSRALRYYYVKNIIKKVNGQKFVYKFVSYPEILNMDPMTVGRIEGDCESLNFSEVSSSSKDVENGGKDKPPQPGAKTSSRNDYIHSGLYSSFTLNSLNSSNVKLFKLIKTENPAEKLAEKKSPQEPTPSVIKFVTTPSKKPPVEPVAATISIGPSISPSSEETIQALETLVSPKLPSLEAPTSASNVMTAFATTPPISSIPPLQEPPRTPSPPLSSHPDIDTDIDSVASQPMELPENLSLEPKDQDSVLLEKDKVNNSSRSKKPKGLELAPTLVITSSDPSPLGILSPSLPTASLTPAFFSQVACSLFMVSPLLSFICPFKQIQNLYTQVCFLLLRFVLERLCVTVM
# Method in brief: as §1
# ETV2 = biological target: T10, ETV2 (Homo sapiens, UniProt O00321 1-342); conditions: protein: recombinant; tags: N-terminal GST; dsDNA, one strand shown
# T10 sequence: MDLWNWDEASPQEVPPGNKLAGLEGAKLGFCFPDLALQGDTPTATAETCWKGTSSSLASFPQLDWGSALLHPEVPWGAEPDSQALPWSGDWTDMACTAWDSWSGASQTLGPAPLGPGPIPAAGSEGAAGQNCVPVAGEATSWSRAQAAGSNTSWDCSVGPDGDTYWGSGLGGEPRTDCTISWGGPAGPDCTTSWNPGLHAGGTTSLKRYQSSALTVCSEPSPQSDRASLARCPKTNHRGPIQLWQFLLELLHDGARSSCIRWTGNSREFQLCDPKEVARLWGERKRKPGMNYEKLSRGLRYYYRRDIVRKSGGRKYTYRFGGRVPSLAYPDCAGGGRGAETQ
# Method in brief: as §1
# ELF3 = biological target: T11, ELF3 (Homo sapiens, UniProt P78545 1-371); conditions: protein: recombinant; tags: N-terminal GST; dsDNA, one strand shown
# T11 sequence: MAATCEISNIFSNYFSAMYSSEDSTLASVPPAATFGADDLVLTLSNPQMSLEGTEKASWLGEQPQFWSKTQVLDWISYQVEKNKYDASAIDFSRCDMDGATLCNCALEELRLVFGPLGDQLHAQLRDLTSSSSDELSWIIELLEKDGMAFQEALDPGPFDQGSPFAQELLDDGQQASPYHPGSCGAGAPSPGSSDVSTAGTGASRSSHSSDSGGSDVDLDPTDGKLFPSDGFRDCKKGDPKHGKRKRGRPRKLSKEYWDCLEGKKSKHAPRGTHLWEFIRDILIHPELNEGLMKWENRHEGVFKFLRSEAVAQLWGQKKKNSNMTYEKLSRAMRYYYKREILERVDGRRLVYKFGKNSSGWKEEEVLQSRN
# Method in brief: as §1
# CRX = CRX (Homo sapiens, UniProt O43186 1-299); conditions: protein: recombinant; tags: N-terminal GST; dsDNA, one strand shown
# Chain of CRX (O43186 whole entry): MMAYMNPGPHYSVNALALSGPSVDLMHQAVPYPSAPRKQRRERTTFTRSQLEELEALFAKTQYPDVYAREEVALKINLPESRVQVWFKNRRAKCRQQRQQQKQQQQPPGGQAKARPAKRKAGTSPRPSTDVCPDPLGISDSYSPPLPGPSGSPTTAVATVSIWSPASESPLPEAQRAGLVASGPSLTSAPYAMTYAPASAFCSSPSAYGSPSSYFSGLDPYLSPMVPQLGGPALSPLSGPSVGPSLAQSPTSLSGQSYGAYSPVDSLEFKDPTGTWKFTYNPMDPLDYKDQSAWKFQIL
# Method in brief: as §1
# ETV1 = ETV1 (Homo sapiens, UniProt P50549 1-477); conditions: protein: recombinant; tags: N-terminal GST; dsDNA, one strand shown
# Chain of ETV1 (P50549 whole entry): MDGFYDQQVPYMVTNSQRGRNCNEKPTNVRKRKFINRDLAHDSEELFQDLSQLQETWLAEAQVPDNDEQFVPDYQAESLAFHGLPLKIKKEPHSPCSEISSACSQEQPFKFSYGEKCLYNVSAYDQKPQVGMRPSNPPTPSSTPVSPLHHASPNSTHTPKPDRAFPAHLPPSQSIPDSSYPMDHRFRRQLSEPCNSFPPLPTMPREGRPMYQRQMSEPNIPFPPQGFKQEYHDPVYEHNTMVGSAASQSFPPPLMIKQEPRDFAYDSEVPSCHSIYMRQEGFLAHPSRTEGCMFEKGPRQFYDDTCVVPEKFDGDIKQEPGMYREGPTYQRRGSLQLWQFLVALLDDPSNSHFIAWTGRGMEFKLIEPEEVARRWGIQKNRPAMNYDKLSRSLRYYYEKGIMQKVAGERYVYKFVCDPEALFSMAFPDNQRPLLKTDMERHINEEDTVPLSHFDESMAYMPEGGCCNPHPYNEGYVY
# Method in brief: as §1
sequence,measurement,setting,value
AAATTT,binding signal,FLI1,"1.31 fold enrichment (6-mer frequency, TF over GST control)"
same,binding signal,ELK1,"1.31 fold enrichment (6-mer frequency, TF over GST control)"
same,binding signal,GABPA,"1.26 fold enrichment (6-mer frequency, TF over GST control)"
same,binding signal,ERG,"1.3 fold enrichment (6-mer frequency, TF over GST control)"
same,binding signal,ELF1,"1.25 fold enrichment (6-mer frequency, TF over GST control)"
same,binding signal,EHF,"1.33 fold enrichment (6-mer frequency, TF over GST control)"
same,binding signal,SPI1,"1.22 fold enrichment (6-mer frequency, TF over GST control)"
same,binding signal,SPIB,"1.45 fold enrichment (6-mer frequency, TF over GST control)"
same,binding signal,ELK3,"1.28 fold enrichment (6-mer frequency, TF over GST control)"
same,binding signal,FEV,"1.34 fold enrichment (6-mer frequency, TF over GST control)"
same,binding signal,ETV5,"1.36 fold enrichment (6-mer frequency, TF over GST control)"
same,binding signal,HSF1,"1.47 fold enrichment (6-mer frequency, TF over GST control)"
same,binding signal,SPIC,"1.1 fold enrichment (6-mer frequency, TF over GST control)"
same,binding signal,ELF4,"1.19 fold enrichment (6-mer frequency, TF over GST control)"
same,binding signal,ELK4,"1.22 fold enrichment (6-mer frequency, TF over GST control)"
same,binding signal,ETV2,"1.29 fold enrichment (6-mer frequency, TF over GST control)"
same,binding signal,ELF3,"1.43 fold enrichment (6-mer frequency, TF over GST control)"
same,binding signal,CRX,"1.24 fold enrichment (6-mer frequency, TF over GST control)"
same,binding signal,ETV1,"1.35 fold enrichment (6-mer frequency, TF over GST control)"
